High-throughput results: PubChem BioAssay, National Center for Advancing Translational Sciences (NCATS)
Rows were chosen to be rich in hits. Some 5.5% of all compounds tested hit in one or more screens of this group.
MBNL1-CUG inh: MBNL1-poly(CUG) RNA binding inhibition; Q9NR56; TR-FRET MBNL1-His/biotin-(CUG)12 binding, 665/545 ratio; Potency, µM (doses to about 57.5 µM), for the others: at the top dose activity change, negative = inhibition, usual class: inhibitors; actives 0.036% (n = 280,000); active = well fitted inhibition curve with a large enough effect in the signal ratio, with a control signal flat, not every such curve was filed as active; inconclusive = small, poorly fitted or top-dose-only effect, or effect the other way, or a change in a side signal; inactive = no such curve, though single readings can be large or run the other way; the % refers to the signal ratio; note: potency is the fitted concentration of half-maximal effect; % is set by controls: 0 for no effect and ±100 for the full control effect
Target sequence (Q9NR56 whole entry, looked up): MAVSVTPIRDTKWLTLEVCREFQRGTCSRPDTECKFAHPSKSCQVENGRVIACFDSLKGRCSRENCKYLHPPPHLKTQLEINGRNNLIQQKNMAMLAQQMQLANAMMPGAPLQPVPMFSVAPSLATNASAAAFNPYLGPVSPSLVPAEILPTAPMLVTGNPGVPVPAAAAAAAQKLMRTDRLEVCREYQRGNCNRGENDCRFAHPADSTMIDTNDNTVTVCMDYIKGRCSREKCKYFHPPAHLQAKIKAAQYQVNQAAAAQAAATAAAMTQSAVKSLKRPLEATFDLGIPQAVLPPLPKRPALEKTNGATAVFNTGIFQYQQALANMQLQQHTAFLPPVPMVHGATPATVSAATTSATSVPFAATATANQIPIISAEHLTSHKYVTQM
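Inhibition of protein-RNA binding appears as loss of TR-FRET between terbium anti-His antibody on MBNL1-His and streptavidin-XL665 on biotin-(CUG)12. Activity is normalized to buffer-only and uninhibited-complex controls.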
CBFb RUNX1 block: CBF-beta/RUNX1 interaction disruption; Q01196+Q13951; AlphaScreen CBFb-His/RUNX1-biotin binding, biochemical; Potency, µM (top dose mostly 59.8 µM), inactives show top-dose activity, negative = inhibition, most hits filed as inhibitors; 230,000 tested, under 10 active; AID 1477; note: % of control where 0% means no effect
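Interaction loss through any mechanism counts as activity. Pre-formed complex of His-CBF-beta and biotin-RUNX1 (30 nM apiece) is incubated with compound 15 min, then with 50 ng nickel and 50 ng streptavidin beads for 90 min before AlphaScreen detection.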
RORg inh: ROR gamma (mouse) transcription inhibition | Drosophila S2 Gal4-RORgamma UAS-luciferase reporter, 20 h | P51450 | Potency, µM (top dose mostly 53.6 µM), for inactives: at the highest dose activity change, negative = inhibition, usual class: inhibitors | actives 5.4% (n = 310,000); note: potency is the fitted concentration of half-maximal effect; % is set by controls: 0 for no effect and ±100 for the full control effect; nearly all actives have a fitted effect of over 60% in size
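Schneider cells (Drosophila), stable Gal4 DBD–ROR gamma + UAS-luc; 1 hr cmpd preincubation; Cu2+ induction 700 uM final; 20 hr ambient; luminescence.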
CtBP-E1A blk: inhibitors of CtBP/E1A interaction; AlphaScreen GST-E1A/His-CtBP binding, 1536-well; stronger effect = lower value; actives 0.49% (n = 340,000); activity change, % (no concentration beside the values); in the data active = activity change below about -65%; inconclusive = mostly about -30% to -63%; note: % is set by controls: 0 for no effect and ±100 for the full control effect
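Steps: dispense buffer (Tris pH 8.0, NaCl 300 mM, TCEP 1 mM, BSA, Tween 20); add 5X protein mix (GST-E1A, His-CtBP, 125 nM each); pin 23 nL compound; 2 h at 37 °C, dark; add 5X beads (50 ug/mL); 1 h; read.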
Six1-Eya2 blk: blocks human Six1 binding to Eya2; activity change, % (test concentration not listed); AlphaScreen GST-Six1/His-Eya2 binding, biochemical; stronger effect = lower value; Q15475+O00167; actives 0.56% (n = 360,000); in the data active = activity change below about -65%; inconclusive = mostly about -30% to -63%; note: % is set by controls: 0 for no effect and ±100 for the full control effect
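Six1/Eya2 binding was read as AlphaScreen signal after compounds were pinned into GST-Six1 plus His-tagged Eya2 (5X stock 250/500 nM) in pH 8.0 Tris/NaCl/TCEP buffer, beads added, then incubated 1 h, 37 C, dark.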
VP16 counter: Gal4-VP16 reporter inhibition counter-screen; Drosophila S2 Gal4-VP16 UAS-luciferase, luminescence, 20 h; Potency, µM (series often up to 53.6 µM), inactives show at the highest dose activity, negative = inhibition, actives largely listed as inhibitors; actives 3.5% (n = 310,000); AID 2546;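 note: Gal4-VP16 expression switched on by copper sulfate through the metallothionein promoter; potency is the fitted concentration of half-maximal effect; % is set by controls: 0 for no effect and ±100 for the full control effect; nearly all actives have a fitted effect of over 50% in size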
Starred values were filed as active, the others as inactive; ? = inconclusive; nt = not tested or not shown; [ ] = dose if it differs, or a comment. Unless noted, calls come from the whole dose curve; as a rule, active = well fitted curve in the direction sought with a large enough effect; inconclusive = small, poorly fitted or top-dose-only effect, or another doubt; inactive = no such curve, though single readings can be large; an effect the other way counts as inactive or inconclusive.

SMILES	MBNL1-CUG inh	CBFb RUNX1 block	RORg inh	CtBP-E1A blk	Six1-Eya2 blk	VP16 counter
CN(C)S(=O)(=O)c1cccc(-c2csc(=Nc3ccccc3)n2CCCN2CCOCC2)c1	6%	-11%	13%	-18	2	10%
CC1=C(C(=O)N2CCOCC2)CC(CC(=O)NCCCCc2ccccc2)C(=O)N1CCCN1CCCC1=O (configuration not stated)	nt	nt	nt	3	4	nt
CC(C)Oc1ccc(C(=O)OCC(=O)NCCNC(=O)COC(=O)c2ccc(OC(C)C)cc2)cc1	-5%	nt	25%	?	-3	4%
O=C(N/N=C/c1ccccc1OC(=O)c1ccc2c(c1)OCO2)c1cccc(F)c1	-10%	-2%	13µM*	-10	-9	?
O=C(N/N=C/c1cccc2nccnc12)c1ccccc1O	nt	nt	2.5µM*	-76*	-89*	3.2µM*
Cc1ccc(/C(C#N)=C\c2ccc(N3CCOCC3)o2)cc1	16%	-16%	1.8µM*	4	-2	2%[0.365 µM]
COCc1c(C(=O)N/N=C/c2c[nH]c3ccccc23)nnn1-c1nonc1N	6%	nt	?	19	0	-5%
O=C(O)CNS(=O)(=O)c1ccc(Br)s1	-7%	-10%	2%	0	0	-5%
CC(=O)c1sc(Nc2ccccc2)nc1C	nt	nt	nt	0	-2	nt
c1ccc(-c2noc(-c3ccc4ccccc4c3)n2)cc1	-6%	4%	3.5µM*	3	8	25µM*
Cc1nnc(SCC(=O)Nc2nccs2)s1	-8%	-2%	-1%	2	4	-14%
CNC(=S)N/N=C/c1cc(C)ccc1C	3%	11%	2.2µM*	nt	-1	5µM*
CC(=O)Nc1ccc(Nc2nc(-c3ccccc3)nc3ccccc23)cc1	3%	-2%	-28%	-8	-11	13µM*
C=CCNc1nc2ccccc2nc1NS(=O)(=O)c1ccc(Br)cc1	2%	nt	?	3	3	-6%
Cc1cc(=O)n2[nH]cc(-c3ccccc3)c2n1	-3%	nt	?	-13	?	?
O=C1C(=C2SCCCS2)CC/C1=C\c1ccc(F)cc1	3%	-10%	4.5µM*	6	-2	3.5µM*
Cc1ccc(NC(=O)c2cc(N3C(=O)C=CC3=O)ccc2N2CCOCC2)cc1Cl	nt	4%	5.6µM*	7	-7	3.2µM*
Cc1ccc(-c2n[nH]c(=S)n2/N=C/c2sccc2C)cc1	3%	2%	?	-7	-4	-2%
O=C(COc1ccccc1Cl)NNC(=O)c1ccc2nc[nH]c2c1	nt	nt	nt	-14	7	nt
NC(N)=NS(=O)(=O)c1ccc(NC(=S)NC(=O)/C=C/c2ccc(F)cc2)cc1	-16%	nt	-24%	-10	11	10%
Cc1ccc(/C=N/NC(=O)c2nnn(-c3nonc3N)c2C)o1	?	nt	3%	2	2	-4%
COc1cccc(/C=N/N2C(=O)CSC2=S)c1O	?	0%	4µM*	-13	-90*	4.5µM*
S=C(Nc1ccc(Nc2ccccc2)cc1)NC1CCCCCC1	-6%	?	1.3µM*	?	-28	?
Cc1cc(C)n2nc(SCC(=O)c3cc(C)n(-c4cc(C)on4)c3C)nc2n1	0%	-4%	-5%	-24	-11	4µM*
CC(O)CNCc1ccc(-c2ccccc2)cc1 (configuration not stated)	6%	2%	-16%	-16	1	-4%
CCOC(=O)Cc1csc(N/N=C/c2ccccc2)n1	?	0%	16µM*	6	-6	-28%
